Rows were chosen to be rich in hits. Some 21% of all compounds tested hit in one or more screens of this group.
Cycloheximide cs = counter-screen hit for Shiga toxin inhibitors, cycloheximide; cell reporter, cycloheximide protein synthesis inhibition counterscreen; max response, %; 300,000 compounds, 12% hits; AID 2314; in the data active = max response mostly above about 13%, no sharp cut-off; inactive = mostly below about 14%; note: read at 38.3 µM for the half of the compounds with a filed dose; 0% is about no effect
Pf growth 96h = P. falciparum growth inhibition at 96 hour, primary screen for plastid delayed-death inhibitors | P. falciparum luciferase reporter growth, 96 h | Potency, µM (series often up to 28.7 µM), for the others: top-dose activity change, negative = inhibition, most hits filed as inhibitors | 320,000 compounds, 6.9% hits | AID 504834; note: potency is the fitted concentration of half-maximal effect; % is set by controls: 0 for no effect and ±100 for the full control effect
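Delayed-death screen, second-generation endpoint: infected erythrocytes, 2% hematocrit, 0.05% parasitemia final; 96 hours at 37 C, 5% CO2; luciferase detection reagent; luminescence decrease equals reduced growth.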
NS1 inh = influenza NS1 inhibition | 270,000 compounds, 0.4% hits | Potency, µM (series often up to 46.1 µM), inactives show at the highest dose activity, positive = more growth; calls by dose curve; note: potency is the fitted concentration of half-maximal effect; actives are rising curves; nearly all actives have a fitted effect of over 50% in size
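A cell-based growth assay was used: compounds that relieve NS1-induced slow growth of budding yeast raise OD600. Assay medium was yeast nitrogen base with ammonium sulphate and -URA supplement, pH 6.0, with 2% galactose.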
Sm TGR block = inhibitors of Schistosoma mansoni thioredoxin glutathione reductase. Q962Y6. purified TGR, DTNB reduction, TNB absorbance 405 nm. Potency, µM (doses to about 114 µM), without a hit: at the top dose activity change, negative = inhibition, actives largely listed as inhibitors. 360,000 compounds, 3% hits; note: potency is the fitted concentration of half-maximal effect; % is set by controls: 0 for no effect and ±100 for the full control effect; nearly all actives have a fitted effect of over 60% in size
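TGR 20 nM + NADPH 100 uM (dispensed conc.), cpd preinc 15 min RT; start with NADPH (500 uM addition) then DTNB (15 mM addition). Kinetic TNB absorbance, 405 nm filter. Four-parameter Hill fit across titration.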
Pf growth 48h = inhibits P. falciparum growth in the first generation, 48 h | P. falciparum luciferase growth in erythrocytes, 48 h | Potency, µM (top dose mostly 28.7 µM), without a hit: at the highest dose activity change, negative = inhibition, hits mostly inhibitors | 310,000 compounds, 5.9% hits | AID 504832; note: potency is the fitted concentration of half-maximal effect; % is set by controls: 0 for no effect and ±100 for the full control effect
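Erythrocytes infected with P. falciparum carrying an integrated firefly luciferase reporter (2% hematocrit, 0.1% parasitemia final) were exposed to compounds in RPMI 1640 with 0.5% Albumax at 37 C, 5% CO2. Growth inhibition was scored as reduced luminescence.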
Shiga inhibitor = Shiga toxin inhibition | Vero cells, Shiga toxin protein synthesis inhibition reporter | 290,000 compounds, 9.2% hits | inhibition, % at 38.7 µM; in the data active = inhibition mostly above about 28%, no sharp cut-off; inactive = mostly below about 43%; note: 0% is about no effect
* marks the source's active call; other numbers are inactive results; [ ] = remark or other dose. Unless noted, calls come from the whole dose curve; as a rule, active = well fitted curve in the direction sought with a large enough effect; inconclusive = small, poorly fitted or top-dose-only effect, or another doubt; inactive = no such curve, though single readings can be large; an effect the other way counts as inactive or inconclusive.

CC1(C)OC2C(CO)OC(n3cnc4c(=S)nc[nH]c43)C2O1 (centres undefined) was read as Cycloheximide cs -2.7, Pf growth 96h 7.6%, NS1 inh 1.9%, Sm TGR block -12.7%, Pf growth 48h -5.0% and Shiga inhibitor -7.0.
For O=C(CCC1CCCCC1)Nc1cc(Cl)ccc1N1CCOCC1 the results were Pf growth 96h inconclusive, Sm TGR block -0.3% and Pf growth 48h inconclusive.
Screening COc1ccc(CCNC(=O)CC(C)S(=O)(=O)c2ccc3c(c2)NC(=O)CO3)cc1OC (centres undefined) returned Cycloheximide cs -2.9, Pf growth 96h -1.8%, NS1 inh -4.5%, Sm TGR block 0.5%, Pf growth 48h -1.2% and Shiga inhibitor -3.4.
Screening O=C(c1ccco1)[C@@H]1[C@@H]2C(=O)N(c3ccccc3)C(=O)[C@@H]2C2c3ccccc3C=CN21 (some centres undefined) returned Cycloheximide cs 14.1, Pf growth 96h 4.65µM*, NS1 inh inconclusive, Sm TGR block 56.2µM*, Pf growth 48h -4.2% and Shiga inhibitor 9.3.
For Cc1ccc(Cl)cc1N1CCN(C(=O)CCS(=O)(=O)c2cc(Br)cc3c2N(C(=O)C2CC2)CC3)CC1 the results were Sm TGR block -3.3%.
COc1ccc(NC(=O)CSC2=NC(=O)CC(C)=N2)cc1 was read as Cycloheximide cs -2.7, Pf growth 96h 11.7µM*, NS1 inh -6.2%, Sm TGR block 7.5%, Pf growth 48h 19.3% and Shiga inhibitor -9.3.
CCOc1ccccc1CNC(=O)c1cc(-c2ccc(C)c(C)c2)nc2ccccc12 was read as Sm TGR block -1.1%.
CC1=CC(C)(C)Nc2ccc(Cc3ccc4c(c3)C(C)=CC(C)(C)N4)cc21 was read as Cycloheximide cs -6.6, Pf growth 96h inconclusive, NS1 inh inconclusive, Sm TGR block 3.98µM*, Pf growth 48h inconclusive and Shiga inhibitor -6.4.
Screening COc1cc(NC(=O)CN2CCCN(S(=O)(=O)c3ccc(F)cc3)CC2)cc(OC)c1 returned Sm TGR block 2.9%.
`C=CCc1cccc(CNc2nc3ccccc3n2C(C)C)c1O` gave Cycloheximide cs -4.4, Pf growth 96h inconclusive, NS1 inh 1.5%, Sm TGR block -21.6%, Pf growth 48h 4.65µM* and Shiga inhibitor 17.7.
Screening COc1ccc(Oc2ncnc3sccc23)cc1 returned Cycloheximide cs 41.8*, Pf growth 96h 76.7%, Sm TGR block -8.9%, Pf growth 48h 83.5% and Shiga inhibitor 65.7*.
COCCCNc1c2c(nc3nnnn13)CCCC2 was read as Cycloheximide cs -1.1, Pf growth 96h inconclusive, Sm TGR block -1.4%, Pf growth 48h 18.2% and Shiga inhibitor 5.5.
Screening COc1cccc(-c2nn(-c3ccccc3)cc2CN(C)C(C)c2ccncn2)c1 (centres undefined) returned Cycloheximide cs 6.0, Pf growth 96h inconclusive, NS1 inh -0.1%, Sm TGR block 0.0%, Pf growth 48h inconclusive and Shiga inhibitor 19.0.
Cc1ccc(SCc2cn3c(C)cc(C)nc3n2)cc1 was read as Cycloheximide cs 23.2*, Pf growth 96h -5.9%, NS1 inh -3.5%, Sm TGR block -3.2%, Pf growth 48h 11.2% and Shiga inhibitor 69.5*.
Screening Cc1ccc(Cc2nc3ccccc3nc2SCC(=O)NCCC(C)C)cc1 returned Sm TGR block 7.1%.
For CCCn1cnc2c(cnn2-c2ccc(F)cc2)c1=O the results were Cycloheximide cs 43.3*, Pf growth 96h 5.5%, NS1 inh -1.3%, Sm TGR block -0.9%, Pf growth 48h 298.4% and Shiga inhibitor 70.5*.

High-throughput results from PubChem.
